# Results reported in PMC11006913.
# Where a chain is given by its changes, count along the chain named.
# Experiments:
# Test in all cases: PBM; 200 nM protein, PBS
# Details in all cases: dsDNA, one strand shown
# PRRX1 [1] = biological target: PRRX1 (Homo sapiens, UniProt P54821 80-166, F113S)
# PRRX1 [2] = biological target: PRRX1 (Homo sapiens, UniProt P54821 80-166)
# HOXC10 [3] = biological target: HOXC10 (Homo sapiens, UniProt Q9NYD6 254-340)
# HOXC10 [4] = biological target: HOXC10 (Homo sapiens, UniProt Q9NYD6 254-340, K271E)
# Sequence of HOXC10 (Homo sapiens, UniProt Q9NYD6 254-340, K271E) (Q9NYD6 254-340 K271E): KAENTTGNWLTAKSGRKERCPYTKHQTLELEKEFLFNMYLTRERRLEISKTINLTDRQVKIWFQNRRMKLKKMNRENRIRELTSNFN
# PAX4 [5] = biological target: T1, PAX4 (Homo sapiens, UniProt O43316 9-242, R200K)
# T1 sequence: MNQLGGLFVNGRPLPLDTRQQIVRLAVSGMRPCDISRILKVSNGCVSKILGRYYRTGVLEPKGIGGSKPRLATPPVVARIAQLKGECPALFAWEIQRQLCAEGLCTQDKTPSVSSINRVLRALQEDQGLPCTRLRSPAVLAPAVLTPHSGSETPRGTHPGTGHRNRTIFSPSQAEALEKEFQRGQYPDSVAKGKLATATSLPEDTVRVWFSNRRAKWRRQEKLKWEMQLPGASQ
# PAX4 [6] = biological target: T2, PAX4 (Homo sapiens, UniProt O43316 9-242)
# T2 sequence: T1 sequence with K192R
# PAX4 [7] = biological target: T3, PAX4 (Homo sapiens, UniProt O43316 9-242, R200Q)
# T3 sequence: T1 sequence with K192Q
# PAX4 [8] = biological target: T4, PAX4 (Homo sapiens, UniProt O43316 9-242, F177V)
# T4 sequence: T1 sequence with F169V, K192R
# PAX4 [9] = biological target: T5, PAX4 (Homo sapiens, UniProt O43316 9-242, F177Y)
# T5 sequence: T1 sequence with F169Y, K192R
# PAX4 [10] = biological target: T6, PAX4 (Homo sapiens, UniProt O43316 9-242, R227W)
# T6 sequence: T1 sequence with K192R, R219W
# Sequence of PRRX1 (Homo sapiens, UniProt P54821 80-166) (P54821 80-166): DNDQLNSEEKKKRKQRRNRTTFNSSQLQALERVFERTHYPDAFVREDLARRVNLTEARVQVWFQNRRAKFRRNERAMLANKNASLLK
# Sequence of PRRX1 (Homo sapiens, UniProt P54821 80-166, F113S) (P54821 80-166 F113S): as the sequence (P54821 80-166) above, with F34S counted along it
# Sequence of HOXC10 (Homo sapiens, UniProt Q9NYD6 254-340) (Q9NYD6 254-340): as the sequence (Q9NYD6 254-340 K271E) above, with E18K counted along it
sequence,measurement,setting,value
CGGGAAGC,binding signal,PRRX1 [1],"9.35 upbm affinity estimate (log intensity, higher = more binding, comparable within an allelic series)"
same,binding signal,PRRX1 [2],"9.64 upbm affinity estimate (log intensity, higher = more binding, comparable within an allelic series)"
CCCCGGGG,binding signal,HOXC10 [3],"9.9 upbm affinity estimate (log intensity, higher = more binding, comparable within an allelic series)"
same,binding signal,HOXC10 [4],"9.91 upbm affinity estimate (log intensity, higher = more binding, comparable within an allelic series)"
CGGGCCCC,binding signal,PRRX1 [1],"9.02 upbm affinity estimate (log intensity, higher = more binding, comparable within an allelic series)"
same,binding signal,PRRX1 [2],"9.32 upbm affinity estimate (log intensity, higher = more binding, comparable within an allelic series)"
CTCCGCCC,binding signal,PAX4 [5],"9.45 upbm affinity estimate (log intensity, higher = more binding, comparable within an allelic series)"
same,binding signal,PAX4 [6],"9.46 upbm affinity estimate (log intensity, higher = more binding, comparable within an allelic series)"
same,binding signal,PAX4 [7],"9.44 upbm affinity estimate (log intensity, higher = more binding, comparable within an allelic series)"
same,binding signal,PAX4 [8],"9.16 upbm affinity estimate (log intensity, higher = more binding, comparable within an allelic series)"
same,binding signal,PAX4 [9],"9.22 upbm affinity estimate (log intensity, higher = more binding, comparable within an allelic series)"
same,binding signal,PAX4 [10],"9.35 upbm affinity estimate (log intensity, higher = more binding, comparable within an allelic series)"
GGGGGCAA,binding signal,PAX4 [5],"9.18 upbm affinity estimate (log intensity, higher = more binding, comparable within an allelic series)"
same,binding signal,PAX4 [6],"9.24 upbm affinity estimate (log intensity, higher = more binding, comparable within an allelic series)"
same,binding signal,PAX4 [7],"9.19 upbm affinity estimate (log intensity, higher = more binding, comparable within an allelic series)"
same,binding signal,PAX4 [8],"9.04 upbm affinity estimate (log intensity, higher = more binding, comparable within an allelic series)"
same,binding signal,PAX4 [9],"9.1 upbm affinity estimate (log intensity, higher = more binding, comparable within an allelic series)"
same,binding signal,PAX4 [10],"9.17 upbm affinity estimate (log intensity, higher = more binding, comparable within an allelic series)"
CAGCGCCG,binding signal,HOXC10 [3],"9.95 upbm affinity estimate (log intensity, higher = more binding, comparable within an allelic series)"
same,binding signal,PAX4 [5],"9.2 upbm affinity estimate (log intensity, higher = more binding, comparable within an allelic series)"
same,binding signal,PAX4 [6],"9.2 upbm affinity estimate (log intensity, higher = more binding, comparable within an allelic series)"
same,binding signal,PAX4 [7],"9.26 upbm affinity estimate (log intensity, higher = more binding, comparable within an allelic series)"
same,binding signal,PAX4 [8],"9.19 upbm affinity estimate (log intensity, higher = more binding, comparable within an allelic series)"
same,binding signal,HOXC10 [4],"9.93 upbm affinity estimate (log intensity, higher = more binding, comparable within an allelic series)"
same,binding signal,PAX4 [9],"9.21 upbm affinity estimate (log intensity, higher = more binding, comparable within an allelic series)"
same,binding signal,PAX4 [10],"9.19 upbm affinity estimate (log intensity, higher = more binding, comparable within an allelic series)"
CCCTCGGC,binding signal,PRRX1 [1],"9.22 upbm affinity estimate (log intensity, higher = more binding, comparable within an allelic series)"
same,binding signal,PRRX1 [2],"9.48 upbm affinity estimate (log intensity, higher = more binding, comparable within an allelic series)"
